IL-1B inflam inh: inhibitors of inflammasome signaling (IL-1 beta secretion). THP-1 LPS/ATP IL-1B secretion, AlphaLISA, 16 h; stronger effect = lower value. activity change, % at 57.5 µM. 360,000 compounds, 4.7% hits; in the data active means activity change below about -50%; inconclusive means mostly about -30% to -49%
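Secreted IL-1B measured by AlphaLISA bead assay after 16 h compound exposure of THP-1 cells; compounds (final up to 57.5 uM) added 1 h before LPS (250 ng/mL) and ATP (1.25 mM) stimulation; lower signal means less secretion.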
TDP1 cell noCPT: qHTS for Inhibitors of human tyrosyl-DNA phosphodiesterase 1 (TDP1): qHTS in cells in absence of CPT; DT40 Tdp1-/- hTDP1 cells, no CPT, ATP luminescence, 48 h; Potency, µM (doses to about 46.2 µM), for inactives: at the top dose activity change, negative = growth inhibition, most hits filed as inhibitors; 420,000 compounds, 15% hits; further: potency means the concentration at half of the fitted maximal effect; nearly all actives have a fitted effect of over 55% in size
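Luminescent ATP content (CellTiter-Glo) served as the growth readout. Knockout chicken DT40 cells expressing human TDP1 were exposed to compounds without camptothecin for a minimum 48 hr at 37 °C.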
HT1080NT lethal: kills 2HG-producing HT-1080-NT fibrosarcoma cells; Potency, µM (top dose mostly 46.1 µM), without a hit: top-dose activity, negative = less viability, usual class: cytotoxic; AID 686970; HT-1080-NT fibrosarcoma viability, CellTiter-Glo ATP luminescence, 48 h; 360,000 compounds, 1.6% hits;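 further: NT is the 2HG producing partner of a matched IDH1 knockdown line; potency means the concentration at half of the fitted maximal effect; 0% = DMSO-treated cells and -100% = media-only wells without cells; nearly all actives have a fitted effect of over 55% in size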
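750 cells/well, RPMI + 5% FBS; 2 h settle, compound pin-transfer, 48 h at 37 degrees C. CellTiter-Glo 10 min RT, luminescence. Normalized to DMSO and media-only wells.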
HT1080 IDH1KD tx: toxicity to HT-1080 IDH1 knockdown cells (counter line) | HT-1080 IDH1 knockdown viability, ATP luminescence, 48 h | Potency, µM (top dose mostly 46.1 µM), without a hit: at the top dose activity, negative = toxicity, usual class: cytotoxic | 360,000 compounds, 2% hits;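 further: potency means the concentration at half of the fitted maximal effect; 0% = DMSO wells and -100% = cell-free medium wells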
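Viability of IDH1-knockdown HT-1080 fibrosarcoma cells was assessed by CellTiter-Glo after 48 h at 37 °C with titrated compound; concentration-effect curves were classified by fit quality and response size.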
DT40 TDP1 CPT: DT40-hTDP1 cell growth loss with CPT. 420,000 compounds, 12% hits. chicken DT40 Tdp1-/-;hTDP1 cells + 20 nM CPT, ATP luminescence, 48 h. Potency, µM (top dose mostly 46.2 µM), inactives show at the highest dose activity change, negative = growth inhibition, most hits filed as inhibitors; further: potency means the concentration at half of the fitted maximal effect; nearly all actives have a fitted effect of over 55% in size
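Cell growth measured by CellTiter-Glo luminescence after a minimum 48 h, 37 C compound exposure with 20 nM CPT in Tdp1-knockout DT40 cells stably expressing hTDP1, seeded 400/well; qHTS titration format.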
* = called active by the depositor. Hits are enriched below; roughly 19% of the tested compounds scored in any of these assays. Unless noted, the call rests on the fitted dose curve; in most records, active means well fitted curve in the direction sought with a large enough effect; inconclusive means small, poorly fitted or top-dose-only effect, or another doubt; inactive means no such curve, though single readings can be large; an effect the other way counts as inactive or inconclusive. Unless noted, on the % scale 0 is the no-effect control and ±100 the full control effect.

Results for CC1Cc2ccccc2N1C(=O)CSc1nnc(-c2cccc(Cl)c2)o1 (stereo unspecified) ?
TDP1 cell noCPT: inconclusive; DT40 TDP1 CPT: 15µM*

How did Cc1ccc(C2(c3noc(CN4CCC(c5ccncc5)CC4)n3)CCCC2)cc1 do in these assays?
IL-1B inflam inh: -25; TDP1 cell noCPT: 18µM*; HT1080NT lethal: inconclusive; HT1080 IDH1KD tx: inconclusive; DT40 TDP1 CPT: 13µM*

What do the screens show for `Cc1c(NC(=O)c2cc(-c3ccc(F)cc3)nc3ccccc23)c(=O)n(-c2ccccc2)n1C`?
IL-1B inflam inh: -23; TDP1 cell noCPT: 12µM*; HT1080NT lethal: -11%; HT1080 IDH1KD tx: -14%; DT40 TDP1 CPT: inconclusive

How did O=C(C1CCC(CNS(=O)(=O)c2ccc(Br)s2)CC1)N1CCN(c2ccc(F)cc2)CC1 (stereo unspecified) do in these assays?
TDP1 cell noCPT: 4.1µM*; DT40 TDP1 CPT: inconclusive

How did Cn1cc(C(=O)N2CCN(c3cccc(C(F)(F)F)c3)CC2)c2c3ccccc3n(C)c2c1=O do in these assays?
TDP1 cell noCPT: 16µM*; DT40 TDP1 CPT: 23µM*

How did CN(C)CCNC(=O)c1c(NC(=O)c2ccccc2)sc2c1CCCC2 do in these assays?
TDP1 cell noCPT: 26µM*; HT1080NT lethal: -11%; HT1080 IDH1KD tx: -12%; DT40 TDP1 CPT: inconclusive

Results for CCOc1ccc(C(=O)C2CCN(C(=O)c3ccc([N+](=O)[O-])cc3)CC2)cc1 ?
IL-1B inflam inh: -3; TDP1 cell noCPT: 21µM*; HT1080NT lethal: -16%; HT1080 IDH1KD tx: -15%; DT40 TDP1 CPT: inconclusive

Results for COC(=O)c1sc2cccc(F)c2c1S(=O)(=O)NCc1ccc(F)cc1 ?
TDP1 cell noCPT: 5%; DT40 TDP1 CPT: -24%

What do the screens show for `CC(Sc1nnc(Cc2cccs2)n1C)C(=O)Nc1ccc(C(N)=O)cc1` (stereo unspecified)?
IL-1B inflam inh: 8; TDP1 cell noCPT: 8%; HT1080NT lethal: 4%; HT1080 IDH1KD tx: 1%; DT40 TDP1 CPT: 0%

How did COC(=O)CN1C(=O)C2(C(C#N)=C(N)Oc3c2c(C)nn3-c2ccccc2)c2ccccc21 (stereo unspecified) do in these assays?
IL-1B inflam inh: -10; TDP1 cell noCPT: 21µM*; HT1080NT lethal: inconclusive; HT1080 IDH1KD tx: inconclusive; DT40 TDP1 CPT: inconclusive

Results for CCOC(=O)c1nc(Nc2ccc(C(=O)OC(C)C)cc2)c2ccccc2n1 ?
TDP1 cell noCPT: 4.1µM*; DT40 TDP1 CPT: 5.2µM*

What do the screens show for `COCCn1c(N)c(N(Cc2ccccc2)C(=O)CSCC(=O)Nc2ccc(OC)cc2)c(=O)[nH]c1=O`?
IL-1B inflam inh: 5; TDP1 cell noCPT: -4%; HT1080NT lethal: 2%; HT1080 IDH1KD tx: 8%; DT40 TDP1 CPT: -4%

How did CCCNC(=O)C1CCC(Cn2c(=O)c3sccc3n(CC(=O)NCc3cccc(OC)c3OC)c2=O)CC1 (stereo unspecified) do in these assays?
TDP1 cell noCPT: 4.1µM*; DT40 TDP1 CPT: inconclusive

What do the screens show for `CC(C)(C)S(=O)(=O)N1C[C@@H]2C(=CC[C@H]3C(=O)N(c4ccccc4)C(=O)[C@@H]23)[C@@H]1CCO`?
IL-1B inflam inh: -2; TDP1 cell noCPT: -25%; HT1080NT lethal: -3%; HT1080 IDH1KD tx: -3%; DT40 TDP1 CPT: -26%

How did COc1cccc(/C=N\NC(=O)C2C(=O)NCC2c2ccccc2)c1O (stereo unspecified) do in these assays?
IL-1B inflam inh: 44; TDP1 cell noCPT: 23µM*; HT1080NT lethal: -29%; HT1080 IDH1KD tx: inconclusive; DT40 TDP1 CPT: inconclusive

Results for O=S(=O)(c1cnc2ccccc2c1)N1CCN(c2nc(-c3cccs3)nc3ccccc23)CC1 ?
TDP1 cell noCPT: -21%; HT1080NT lethal: 16%; HT1080 IDH1KD tx: 20%; DT40 TDP1 CPT: -26%

How did CCn1c(SCC(=O)c2ccc(C)cc2)nnc1-c1ccncc1 do in these assays?
IL-1B inflam inh: 3; TDP1 cell noCPT: -12%; HT1080NT lethal: 20%; HT1080 IDH1KD tx: 2%; DT40 TDP1 CPT: -15%

How did COc1ccc(/C=N/N=C/c2ccc(OC)c(OC)c2)cc1OC do in these assays?
IL-1B inflam inh: 13; TDP1 cell noCPT: -23%; HT1080NT lethal: 8%; HT1080 IDH1KD tx: 0%; DT40 TDP1 CPT: -13%

How did COc1ccc(N2CCC(CNC(=S)Nc3cccc(C)c3)C2)cc1 (stereo unspecified) do in these assays?
IL-1B inflam inh: -77*; TDP1 cell noCPT: inconclusive; HT1080NT lethal: -5%; HT1080 IDH1KD tx: 1%; DT40 TDP1 CPT: inconclusive

Results for Cc1ccccc1C(=O)N1CCN(c2ccccn2)CC1 ?
IL-1B inflam inh: -11; TDP1 cell noCPT: -6%; HT1080NT lethal: 18%; HT1080 IDH1KD tx: 19%; DT40 TDP1 CPT: 0%

How did O=c1cc(NC2CCCCC2)c2ccccc2o1 do in these assays?
IL-1B inflam inh: 34; TDP1 cell noCPT: inconclusive; HT1080NT lethal: inconclusive; HT1080 IDH1KD tx: inconclusive; DT40 TDP1 CPT: inconclusive

Results for CC(=O)C1=C(c2ccc(Br)cc2)C(=O)c2ccccc2C1=O ?
IL-1B inflam inh: -97*; TDP1 cell noCPT: 1.5µM*; HT1080NT lethal: 13µM*; HT1080 IDH1KD tx: 13µM*; DT40 TDP1 CPT: 1.3µM*

What do the screens show for `Cc1cccc(OCCCC(=O)Nc2ccc(Cl)c(S(=O)(=O)N3CCOCC3)c2)c1`?
IL-1B inflam inh: -20; TDP1 cell noCPT: 12µM*; HT1080NT lethal: -7%; HT1080 IDH1KD tx: -10%; DT40 TDP1 CPT: 23µM*

How did Cc1ccc(S(=O)(=O)Nc2ccccc2OC(C(=O)OC(C)(C)C)C(=O)OC(C)(C)C)cc1 do in these assays?
IL-1B inflam inh: 39; TDP1 cell noCPT: 16µM*; HT1080NT lethal: inconclusive; HT1080 IDH1KD tx: inconclusive; DT40 TDP1 CPT: 15µM*

What do the screens show for `CC(=O)N1C(Nc2ccc(Cl)cc2)CCN1c1ccccc1` (stereo unspecified)?
IL-1B inflam inh: -21; TDP1 cell noCPT: -19%; HT1080NT lethal: -13%; HT1080 IDH1KD tx: inconclusive; DT40 TDP1 CPT: -20%

What do the screens show for `CC(NC(=O)CN(C)CC(=O)Nc1ccc(Cl)c(C(F)(F)F)c1)c1ccccc1` (stereo unspecified)?
IL-1B inflam inh: -16; TDP1 cell noCPT: 23µM*; HT1080NT lethal: 2%; HT1080 IDH1KD tx: 1%; DT40 TDP1 CPT: 21µM*

What do the screens show for `CC(C)(C)c1ccc(C(=O)Nc2ccc(C(=O)N3CCOCC3)cc2)cc1`?
IL-1B inflam inh: -85*; TDP1 cell noCPT: 21µM*; HT1080NT lethal: -4%; HT1080 IDH1KD tx: -7%; DT40 TDP1 CPT: 23µM*

High-throughput results from PubChem.
